NFkB transloc inh: blocks IL-1B driven NFkB nuclear translocation in HUVEC cells. HUVEC IL-1B NFkB p65 nuclear translocation imaging. inhibition, % at 2 µM. actives 0.43% (n = 94,000);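 active = inhibition above about 30% together with a positive call from visual inspection of the well image, limit read from the data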;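 also: nuclear over cytoplasmic p65 intensity ratio measured by imaging; 0% = IL-1B stimulated DMSO wells and 100% = unstimulated DMSO wells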
VCAM1 TNFa inh: reduces TNF alpha induced VCAM1 expression in HUVEC. inhibition, % at 2 µM. HUVEC TNFa-induced VCAM-1 immunofluorescence, high-content imaging. AID 802. actives 0.48% (n = 95,000);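 active = inhibition above the batch mean plus 3 SD, with images confirmed as a hit by eye, cut at about 37% in these data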;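 also: 0% = TNF-stimulated DMSO wells and 100% = unstimulated control wells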
NFkB transloc pot: enhances IL-1B driven NFkB nuclear translocation | actives 0.3% (n = 94,000) | activation, % at 2 µM | HUVEC IL-1B NFkB p65 nuclear translocation imaging;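 active = activation above 40%, about the mean plus 3 SD, also judged a hit on visual image review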;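 also: percent activation is computed from the nuclear over cytoplasmic p65 intensity ratio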
HUVEC tox TNFa: toxic to HUVEC cells under TNF alpha stimulation | HUVEC TNFalpha-stimulated, Hoechst cell count, imaging | cell count reduction, % at 2 µM | actives 0.17% (n = 93,000) | AID 848;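 active = cell count reduction exceeding the screen mean by over 5 SD, scaled to untreated wells per plate, cut at about 78% in these data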;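 also: cells counted after 24 h of TNF alpha exposure following the 1 h pretreatment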
HUVEC tox IL1B: HUVEC cytotoxicity counter-screen, IL-1B stimulated. actives 0.41% (n = 94,000). cell count reduction, % at 2 µM. HUVEC cell count loss, Hoechst imaging;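 active = cell count reduction more than 3 SD above the screen-wide mean, cut at about 70% in these data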;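 also: normalized per plate to untreated control cells as the no-loss baseline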
E-sel TNF inh: blocks E-selectin expression induced by TNF alpha. HUVEC TNFa-induced E-selectin immunofluorescence, high content. inhibition, % at 2 µM. actives 0.71% (n = 120,000). AID 1246;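 active = inhibition above the batch mean plus 3 SD, and confirmed as a hit on visual image review, cut at about 43% in these data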;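 also: 0% = TNF-stimulated DMSO wells and 100% = unstimulated control wells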
Starred values were filed as active, the others as inactive; / = not tested or not shown. Compounds with a hit are over-represented: about 1.6% of the library has one in this group of screens.

SMILES	NFkB transloc inh	VCAM1 TNFa inh	NFkB transloc pot	HUVEC tox TNFa	HUVEC tox IL1B	E-sel TNF inh
O=C(CCCCCN1C(=O)c2ccccc2C1=O)Nc1nccs1	-3	50*	3	69	-15	7
C=CCn1c(COc2cccc(C)c2C)nnc1SCC(=O)N1CCN(c2ccccc2)CC1	/	/	/	/	/	68*
Cc1cc(C(=O)CN2C(=O)C(=O)N(Cc3ccccc3)C2=O)c(C)n1-c1ccc2c(c1)OCCO2	/	/	/	/	/	-5
CCCC(=O)Nc1ccc(NC(=O)C2CC2)cn1	-8	/	8	/	13	-9
Cc1ccc(-n2nc(C)c3cc(C(=O)O)sc32)cc1	-15	1	15	0	-138	-8
CCOC(=O)c1cnc(SCC(=O)Nc2ccc(N3CCOCC3)c(Cl)c2)nc1N	0	-7	0	12	-2	-6
COc1ccc(-n2c(=S)[nH]c3cc(C(=O)NCc4ccco4)ccc3c2=O)cc1OC	-19	3	19	3	14	67*
N#Cc1cnc(SCC(=O)NNC(=O)COc2cccc3ccccc23)nc1N	/	/	/	/	/	-22
O=C(NCc1ccc(F)cc1)C(=O)Nc1nc(C23CC4CC(CC(C4)C2)C3)cs1	/	/	/	/	/	-12
COc1ccc(C(=O)c2ccc(OC)c(OC)c2)cc1OC	1	8	1	-29	9	/
O=C(CNC(=O)/C(=C\c1ccc(Br)cc1)NC(=O)c1ccccc1)OCc1ccccc1	/	/	/	/	/	-22
Cc1nn(-c2ncc(C(F)(F)F)cc2Cl)c(=O)n1-c1cccc(Cl)c1	8	-16	-8	10	-2	22
COc1ccc(C2CC2C(C)=O)cc1 (centres undefined)	/	/	/	/	/	3
COc1ccc(OC)c(C2=Nn3c(nnc3-c3cc(OC)c(OC)c(OC)c3)SC2)c1	3	-12	-3	-7	-15	-41
[O-]/[N+](=C\c1ccccc1)[C@@H]1CCCC[C@@H]1/[N+]([O-])=C/c1ccccc1	12	18	-12	-30	93*	-7
Cc1ccc(C(=O)c2c(NC(=O)c3ccccc3C)sc(C)c2C)cc1	-8	0	8	-29	31	100*
Cc1c(NC(=O)c2cccc(F)c2)c(=O)n(-c2ccccc2)n1C	-2	7	2	7	77*	-47
CC(CCc1ccccc1)NC(=O)/C=C/c1ccc(Cl)cc1 (centres undefined)	/	/	/	/	/	65*
O=C(NNC(=O)c1ccccc1-n1cccc1)c1ccc(Cl)cc1	-8	-19	8	9	15	54*
Cc1ccc(NC(=O)/C=C/c2ccc3c(c2)OCO3)cc1S(=O)(=O)N1CCOCC1	/	/	/	/	/	-5
CCC(CC)C(=O)c1c[nH]c(C(=O)NCCCN2CCOCC2)c1	8	-25	-8	-10	-16	86*
CCOc1ccc(OCCSc2nc3ccccc3o2)cc1	42*	14	-42	12	4	12
O=C(O)CCCCCNC(=O)c1ccccc1	0	12	-1	-14	-7	-32
CCCCC(CC)C(=O)NCc1ccccc1OC (centres undefined)	-101	8	101*	-8	-9	3
COc1ccc(C2=Nn3c(nnc3-c3ccc(OC)cc3)SC2)cc1	-2	40*	2	34	4	4
SMILES	NFkB transloc inh	VCAM1 TNFa inh	NFkB transloc pot	HUVEC tox TNFa	HUVEC tox IL1B	E-sel TNF inh
O=C(CSc1nc2ccccc2o1)Nc1cc(C(F)(F)F)ccc1N1CCOCC1	-6	4	6	-17	-5	-15
CCCNC(=O)c1c(NC(=O)C2COc3ccccc3O2)sc2c1CCCC2 (centres undefined)	-21	17	21	/	-1	-22
O=C(COC(=O)CNC(=O)c1ccco1)NCc1ccc(F)cc1	/	/	/	/	/	-28
Cc1ccccc1Cn1c(-c2cncs2)nc2ccccc21	1	-18	-1	-6	17	-28
Cc1ccc(O)c(NC(=O)CCC2CCCCC2)c1	4	79*	-4	26	23	25
CCc1cc(CC)c(/C=N/NC(N)=O)c(CC)c1	/	/	/	/	/	4
COc1ccc(/C(O)=C2/C(=O)C(=O)N(CCN(C)C)C2c2ccc(C)cc2)cc1Cl (centres undefined)	-10	-57	10	-10	-10	-18
CN(C)c1ccc(NC(=O)CSc2nc3ccccc3c(=O)n2C2CCCCC2)cc1	6	-6	-6	3	-16	/
O=C1CC(Sc2nnc(-c3ccccc3O)o2)C(=O)N1c1ccccc1 (centres undefined)	/	/	/	/	/	70*
COc1ccc(NC(=O)CSc2nnc(C3CC3)n2N)cc1	-12	-18	12	0	-6	11
Cc1cc(NS(=O)(=O)c2ccc(NC(=O)COc3ccc(Cl)cc3)cc2)no1	99*	-21	-99	/	88*	-1
O=C(CN1C(=O)COc2ccc(S(=O)(=O)N3CCCC3)cc21)NC1CCCCCCC1	/	/	/	/	/	11
CCC(=O)N1c2ccc(S(=O)(=O)CCC(=O)N3CCn4c3nc3ccccc34)cc2CC1C (centres undefined)	13	83*	-13	84*	-10	-22
CNc1nc(SCc2ccc(C)cc2)nc2c1CCCC2	42*	-10	-42	6	-10	/
CCc1ccc(C(=O)CSc2nc3cc(S(=O)(=O)N4CCOCC4)ccc3n2CC)cc1	/	/	/	/	/	-6

Bioassay records from PubChem BioAssay.
